Screens as filed in PubChem.
UHRF1 MBD2 ctr: UHRF1 methyl-DNA binding inhibition. AID 687016. inhibition, % at 4.4 µM. Q96T88. hit rate 0.75% among 370,000. UHRF1 binding to methylated oligo, TR-FRET; in the data active = inhibition above about 21%;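 note: UHRF1 SRA domain binding a hemimethylated CpG hairpin DNA probe; 0% = median of test compound wells and 100% = reference inhibitor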
Target sequence (Q96T88 whole entry, looked up, the tested form may be a part): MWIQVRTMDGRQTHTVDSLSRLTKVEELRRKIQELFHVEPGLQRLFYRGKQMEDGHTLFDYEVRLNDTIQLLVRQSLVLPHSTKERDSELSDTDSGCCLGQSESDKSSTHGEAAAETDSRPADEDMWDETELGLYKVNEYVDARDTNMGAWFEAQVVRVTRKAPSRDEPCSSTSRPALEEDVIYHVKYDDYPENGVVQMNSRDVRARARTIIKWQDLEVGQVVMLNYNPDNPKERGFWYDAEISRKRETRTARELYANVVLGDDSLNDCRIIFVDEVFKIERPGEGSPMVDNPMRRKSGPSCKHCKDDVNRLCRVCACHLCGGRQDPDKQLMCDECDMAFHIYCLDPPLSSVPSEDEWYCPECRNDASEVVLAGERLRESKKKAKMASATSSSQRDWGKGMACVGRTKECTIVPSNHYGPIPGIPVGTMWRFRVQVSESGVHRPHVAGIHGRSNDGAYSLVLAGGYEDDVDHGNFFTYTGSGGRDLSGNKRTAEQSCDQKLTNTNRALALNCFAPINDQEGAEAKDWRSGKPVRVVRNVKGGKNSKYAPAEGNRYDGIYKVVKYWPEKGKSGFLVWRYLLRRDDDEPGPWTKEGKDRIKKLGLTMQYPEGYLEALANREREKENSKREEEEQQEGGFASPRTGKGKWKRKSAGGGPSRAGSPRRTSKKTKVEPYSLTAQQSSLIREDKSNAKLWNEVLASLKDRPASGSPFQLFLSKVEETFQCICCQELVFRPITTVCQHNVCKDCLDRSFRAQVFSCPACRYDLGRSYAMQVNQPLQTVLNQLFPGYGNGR
M18AAP inhibitor: PfM18AAP enzyme inhibition; recombinant PfM18AAP, H-Glu-NHMec fluorogenic cleavage; inhibition, % at 7.35 µM; hit rate 1.2% among 290,000;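 active = inhibition above the campaign mean inhibition over all tested compounds plus 3 SD, cut at about 28% in these data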;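 note: 0% = plate median of test compound wells and 100% = 2 mM ZnCl2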
PfGluPho inh: PfG6PD (Plasmodium falciparum) enzyme inhibition | PfGluPho enzyme, NADPH resazurin-diaphorase fluorescence | inhibition, % at 20 µM | hit rate 0.78% among 350,000;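 active = inhibition reaching at least a set limit at 20 µM in the primary screen, cut at about 59% in these data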;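 note: 0% = DMSO wells with substrate and 100% = DMSO wells lacking glucose-6-phosphate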
MBD2 inh: inhibitors of human MBD2 binding to methylated oligonucleotide; Q9UBB5; TR-FRET; inhibition, % at 4.4 µM; hit rate 0.31% among 370,000; AID 686964; in the data active = inhibition above about 13%
PRMT1 inh: PRMT1 (human) inhibition, primary screen; recombinant PRMT1, activity-based probe fluorescence polarization; hit rate 1.3% among 370,000; inhibition, % at 2.79 µM; AID 652257;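 active = inhibition above about 21% made by adding two undisclosed values, limit read from the data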
PfG6PD confirm: PfG6PD inhibition, single-dose confirmed; AID 504753; hit rate 34% among 2,400; inhibition, % at 20 µM; shares compounds with PfGluPho inh; recombinant PfGluPho, NADPH-diaphorase-resazurin fluorescence;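 active = inhibition of at least 50% at 20 µM in any single replicate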;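 note: 0% = DMSO with substrate and 100% = DMSO lacking glucose-6-phosphate substrate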
Diaphorase 10uM: inhibits diaphorase or oxidizes, flagging false PfG6PD hits. AID 504862. diaphorase-coupled resazurin reduction, fluorescence, NADPH 10 uM. hit rate 39% among 820. shares compounds with PfGluPho inh. inhibition, % at 20 µM;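 active = average inhibition reaching 50% or more with the compound at 20 µM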;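 note: resorufin red fluorescence formed as diaphorase reduces resazurin using NADPH; 0% = DMSO with enzyme and 100% = DMSO without enzyme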
Diaph ctr 30uM: counter-screen for P. falciparum G6PD inhibitors: diaphorase inhibitors, oxidizers; hit rate 29% among 820; Diaphorase/resazurin coupled assay, resorufin fluorescence, 30 uM NADPH; shares compounds with PfGluPho inh; inhibition, % at 20 µM;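 active = inhibition averaging 50% or more, tested at 20 µM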;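 note: 0% = DMSO with enzyme and 100% = DMSO wells lacking diaphorase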
Starred values were filed as active, the others as inactive. A selection: hits, their analogues and other compounds. The true share with any hit is near 3.3%.

Cc1ccc(S(=O)(=O)N2CCN(c3ncccn3)CC2)c(C)c1 was read as UHRF1 MBD2 ctr 0.6, M18AAP inhibitor -11.5, PfGluPho inh 1.0, MBD2 inh 2.4 and PRMT1 inh -2.8.
O=C(Nc1ccc2c(c1)OCO2)OC1CC2CC1[C@H]1CCCCN1[C@H]2Cc1ccccc1 (stereo partly drawn) was read as UHRF1 MBD2 ctr 1.2, MBD2 inh 1.9 and PRMT1 inh -3.2.
Screening NS(=O)(=O)c1ccc(NC(=O)/C=C/c2ccco2)cc1 returned UHRF1 MBD2 ctr 6.0, M18AAP inhibitor 1.4, PfGluPho inh -2.5, MBD2 inh 4.4 and PRMT1 inh 8.2.
CC(C)CNc1cccc2c1S(=O)(=O)N[C@@H](Cc1ccccc1)CO2 was read as UHRF1 MBD2 ctr 5.9, MBD2 inh -2.4 and PRMT1 inh -1.6.
For C/C(=N\Nc1cccc(Cl)c1)c1ccncc1 the results were UHRF1 MBD2 ctr 0.9, M18AAP inhibitor 7.3, PfGluPho inh 78.2*, MBD2 inh -3.5, PRMT1 inh -0.1 and PfG6PD confirm 33.0.
Cc1ccc(SC[C@H](CC(C)C)N2CCN(CCc3ccccc3)CCC2=O)cc1 was read as UHRF1 MBD2 ctr 1.0, PfGluPho inh 16.6, MBD2 inh -1.3 and PRMT1 inh 0.7.
C[C@@]12C[C@@H]3C(=O)N(Cc4ccccc4)CC(=O)N3[C@@H]1N(S(=O)(=O)c1ccccc1)c1ccccc12 was read as UHRF1 MBD2 ctr 1.4, MBD2 inh -3.2 and PRMT1 inh 0.6.
For O=C(Nc1ccc2[nH]c(=O)[nH]c2c1)c1cccc([N+](=O)[O-])c1 the results were UHRF1 MBD2 ctr 0.5, M18AAP inhibitor 1.3, PfGluPho inh 3.4, MBD2 inh 1.1 and PRMT1 inh -7.1.
`COC(=O)c1cc(=O)n(Cc2ccco2)c(=Nc2ccccc2)s1` gave UHRF1 MBD2 ctr -0.5, MBD2 inh 0.7 and PRMT1 inh 1.0.
`CCOC(=O)C1(Cc2ccccc2Cl)CCN(Cc2csc(C(C)=O)c2)CC1` gave UHRF1 MBD2 ctr 6.0, M18AAP inhibitor 7.4, PfGluPho inh 63.1*, MBD2 inh 10.4, PRMT1 inh 7.3 and PfG6PD confirm 24.7.
CC(C)=CCC/C(C)=C/C=N/NC(=O)c1ccccc1[N+](=O)[O-] was read as UHRF1 MBD2 ctr -0.3, M18AAP inhibitor 3.0, PfGluPho inh 66.8*, MBD2 inh -2.6, PRMT1 inh -4.0 and PfG6PD confirm 26.0.
Screening Cc1ccc(-c2cc(C(=O)N3CCN(c4ncccn4)CC3)c3cc(Br)ccc3n2)o1 returned UHRF1 MBD2 ctr 2.9, M18AAP inhibitor 6.2, PfGluPho inh 61.6*, MBD2 inh 1.4, PRMT1 inh 49.4* and PfG6PD confirm -10.8.
CN(Cc1ccco1)S(=O)(=O)c1nnc(NC(=O)c2ccc(F)cc2)s1 was read as UHRF1 MBD2 ctr -1.2, M18AAP inhibitor -23.8, PfGluPho inh 98.0*, MBD2 inh -4.0, PRMT1 inh 5.0, PfG6PD confirm 83.1*, Diaphorase 10uM 72.1* and Diaph ctr 30uM 54.9*.
Screening COc1ccc(/C=C2\C(=O)NC(=O)c3ccccc32)cc1OC returned UHRF1 MBD2 ctr 6.5, PfGluPho inh 69.1*, MBD2 inh -8.1, PRMT1 inh 7.6 and PfG6PD confirm 41.7.
Screening COc1cc(NCc2ccccc2)c2ncn(C(C)C)c2c1 returned UHRF1 MBD2 ctr -0.5, PfGluPho inh 61.1*, MBD2 inh -0.3, PRMT1 inh 0.2, PfG6PD confirm 55.7*, Diaphorase 10uM -2.9 and Diaph ctr 30uM -9.5.
O=C(c1ccc(Br)cc1)N1CCN(Cc2ccccc2)CC1 was read as UHRF1 MBD2 ctr -0.3, M18AAP inhibitor 2.6, PfGluPho inh -11.3, MBD2 inh 2.0 and PRMT1 inh 3.7.
Screening COC(=O)c1c(NS(=O)(=O)c2ccccc2)csc1C returned UHRF1 MBD2 ctr -1.9, M18AAP inhibitor -8.2, PfGluPho inh 90.7*, MBD2 inh -3.4, PRMT1 inh -4.1, PfG6PD confirm 78.0*, Diaphorase 10uM 71.7* and Diaph ctr 30uM 55.8*.
For CC1CCc2[nH]c3ccc(C(=O)N(C)CC(=O)Nc4ccccc4Cl)cc3c2C1 (stereo not drawn) the results were UHRF1 MBD2 ctr -1.0, PfGluPho inh 59.8*, MBD2 inh 2.1, PRMT1 inh -2.4 and PfG6PD confirm 23.6.
For O=C(Nc1ccccc1C(=O)NC(Cc1c[nH]c2ccccc12)C(=O)O)c1ccccc1 (stereo not drawn) the results were UHRF1 MBD2 ctr 1.0, M18AAP inhibitor -11.9, PfGluPho inh -17.7, MBD2 inh 6.7 and PRMT1 inh -1.5.
`CCOC(=O)CN1NC2(CCCCCCC2)NC1=S` gave UHRF1 MBD2 ctr -2.0, M18AAP inhibitor 14.3, PfGluPho inh 66.0*, MBD2 inh 3.6, PRMT1 inh 5.8 and PfG6PD confirm -24.2.
For Cc1c(/C=C/C(=O)c2ccc(C(C)C)cc2)cnn1C the results were UHRF1 MBD2 ctr -2.2, M18AAP inhibitor 0.0, PfGluPho inh 67.9*, MBD2 inh -2.9, PRMT1 inh -5.5 and PfG6PD confirm 42.5.
For Cc1ccc(C2/C(=C(\O)c3c(C)nc4ccccn34)C(=O)C(=O)N2CCN(C)C)o1 (stereo not drawn) the results were UHRF1 MBD2 ctr -0.7, M18AAP inhibitor 1.4, PfGluPho inh 2.2, MBD2 inh 1.7 and PRMT1 inh 6.4.
Screening O=C(CNC(=O)C1COc2ccccc2O1)N/N=C\c1ccccc1Cl (stereo not drawn) returned UHRF1 MBD2 ctr 1.3, M18AAP inhibitor 5.8, PfGluPho inh 60.2*, MBD2 inh 0.6, PRMT1 inh -2.2 and PfG6PD confirm -1.8.
Screening Cc1ccc(NC(=O)CN(C)C(=O)c2ccc3[nH]c4c(c3c2)CC(C)CC4)cc1 (stereo not drawn) returned UHRF1 MBD2 ctr -2.6, PfGluPho inh 17.5, MBD2 inh -6.0 and PRMT1 inh 1.3.
For O=C(O)c1cccc2cc(-c3ccccc3)oc(=O)c12 the results were UHRF1 MBD2 ctr 1.9, M18AAP inhibitor -6.5, PfGluPho inh -13.1, MBD2 inh -0.1 and PRMT1 inh -1.0.
`CC(C)Cc1c2c([nH]c(=S)c1C#N)CCCC2` gave UHRF1 MBD2 ctr -1.3, M18AAP inhibitor -12.0, PfGluPho inh 69.7*, MBD2 inh -2.9, PRMT1 inh 6.0 and PfG6PD confirm 37.4.
For O=[N+]([O-])c1ccc(Cl)c(S(=O)(=O)Nc2cccc(S(=O)(=O)NC3=NCCC3)c2)c1 the results were UHRF1 MBD2 ctr 0.4, PfGluPho inh 66.7*, MBD2 inh -0.1, PRMT1 inh 17.3 and PfG6PD confirm 41.7.
`Cc1noc(C)c1S(=O)(=O)Nc1ccc(C(=O)NC2CCCCC2C)cc1` (stereo not drawn) gave UHRF1 MBD2 ctr -2.5, M18AAP inhibitor -5.8, PfGluPho inh -13.8, MBD2 inh -3.2 and PRMT1 inh -2.0.
For O=C(Nc1nnc(COc2ccc(Cl)cc2)s1)c1ccco1 the results were UHRF1 MBD2 ctr -1.0, M18AAP inhibitor 21.6, PfGluPho inh 66.3*, MBD2 inh 1.0, PRMT1 inh 8.0 and PfG6PD confirm 36.1.
